Measured values from PubChem BioAssay (EPA / NIEHS).
Records with an inconclusive call do not appear. Calls of active or inactive are those of the source. How the source made its calls: active means hit-call score of the fitted dose curve at least 0.9, where 1 is the maximum; inconclusive means response in the unintended direction; inactive means score below 0.9.

The molecules below were run against Oxysterols receptor LXR-alpha (Homo sapiens) (UniProt Q13133) (assay: ATG_LXRa_TRANS: Attagene TRANS-FACTORIAL HepG2 Assay for human Liver X Receptor alpha (LXRa) (AID 2282980)). Conditions: HepG2 Attagene TRANS reporter, LXRa transactivation.
How it was run: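 Transient HepG2 transfectants, 24 h dosing, RT-PCR/CE mRNA reporter quantitation; gain-of-signal vs DMSO.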

Sequence of Oxysterols receptor LXR-alpha (Homo sapiens) (Q13133 whole entry, looked up): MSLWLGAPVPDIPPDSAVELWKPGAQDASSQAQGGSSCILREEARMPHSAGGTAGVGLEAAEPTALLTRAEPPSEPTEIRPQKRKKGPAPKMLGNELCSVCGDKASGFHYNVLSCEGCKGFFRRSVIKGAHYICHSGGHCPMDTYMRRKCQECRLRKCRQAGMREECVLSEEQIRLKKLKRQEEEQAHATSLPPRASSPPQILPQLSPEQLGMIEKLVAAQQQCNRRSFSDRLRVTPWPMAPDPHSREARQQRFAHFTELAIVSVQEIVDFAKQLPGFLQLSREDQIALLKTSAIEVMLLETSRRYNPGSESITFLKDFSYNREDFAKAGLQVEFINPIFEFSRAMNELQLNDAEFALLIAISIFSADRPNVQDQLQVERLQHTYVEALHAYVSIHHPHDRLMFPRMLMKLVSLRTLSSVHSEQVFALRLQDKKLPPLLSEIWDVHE

SMILES	outcome
OC[C@@H](O)[C@H]1O[C@@H]2O[C@H](C(Cl)(Cl)Cl)O[C@@H]2[C@H]1O	inactive
CCCSP(=S)(OCC)Oc1ccc(Cl)cc1Cl (stereo unspecified)	inactive
COC(F)(C(F)(F)C(F)(F)F)C(F)(C(F)(F)F)C(F)(F)F (stereo unspecified)	inactive
Brc1ccc(Oc2c(Br)cc(Br)cc2Br)c(Br)c1	inactive
OC(Cc1ccccc1Cl)(Cn1[nH]cnc1=S)C1(Cl)CC1 (stereo unspecified)	inactive
CC(C)=CC1C(C(=O)OCc2cccc(Oc3ccccc3)c2)C1(C)C (stereo unspecified)	inactive
O=[N+]([O-])c1c2ccccc2cc2ccccc12	inactive
C[C@]12CC[C@@H](O)C[C@@H]1CC[C@@H]1[C@@H]2CC[C@]2(C)C(=O)CC[C@@H]12	inactive
CCOP(=O)(OCC)SCCSCC	inactive
O=S(=O)(F)C(F)(F)C(F)(F)C(F)(F)C(F)(F)F	inactive
C=C(C)[C@@H]1CC=C(C=O)CC1	inactive
CC(C)(C)c1cc([N+](=O)[O-])cc(C(C)(C)C)c1O	inactive
CCOC(=O)Cc1ccccc1	inactive
C=CC(F)(C(F)(F)F)C(F)(F)C(F)(F)F (stereo unspecified)	inactive
COP(=S)(OC)Oc1cc(Cl)c(I)cc1Cl	inactive
CN(C)c1ccc(N=O)cc1	inactive

Each molecule was assayed against Oxysterols receptor LXR-beta (Homo sapiens) (UniProt P55055) (assay: ATG_LXRb_TRANS: Attagene TRANS-FACTORIAL HepG2 Assay for human Liver X Receptor beta (LXRb) (AID 2282981)). Conditions: HepG2 Attagene TRANS GAL4-LXRb reporter, mRNA.
How it was run: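 In this TRANS format, exogenous chimeric NR-Gal4 protein activity, not endogenous factors, drives reporter expression in transfected human HepG2 cells. Exposure lasted 24 h; reporter mRNA was read by fluorescent capillary electrophoresis.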

Sequence of Oxysterols receptor LXR-beta (Homo sapiens) (P55055 whole entry, looked up, the tested form may be a part): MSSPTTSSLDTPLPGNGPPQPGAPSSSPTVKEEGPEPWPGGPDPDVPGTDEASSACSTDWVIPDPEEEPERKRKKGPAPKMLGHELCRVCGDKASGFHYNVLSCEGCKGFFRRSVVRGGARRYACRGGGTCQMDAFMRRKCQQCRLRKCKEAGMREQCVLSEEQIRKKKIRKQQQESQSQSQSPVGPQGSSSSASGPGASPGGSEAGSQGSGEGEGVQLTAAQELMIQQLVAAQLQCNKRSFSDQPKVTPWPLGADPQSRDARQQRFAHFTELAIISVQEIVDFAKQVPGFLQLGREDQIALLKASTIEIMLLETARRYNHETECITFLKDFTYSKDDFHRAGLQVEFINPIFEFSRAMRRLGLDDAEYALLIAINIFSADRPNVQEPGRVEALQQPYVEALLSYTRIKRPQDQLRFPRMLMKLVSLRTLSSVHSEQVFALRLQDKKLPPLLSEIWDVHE

SMILES	outcome	AC50
CC1(C)COP(Oc2ccccc2)OC1	inactive	–
O=C(N[C@H]1CN2CCC1CC2)c1ccc2c(c1)OCCO2	inactive	–
COC(F)(C(F)(F)C(F)(F)F)C(F)(C(F)(F)F)C(F)(F)F (stereo unspecified)	inactive	–
Clc1cccc(Cl)c1Cl	inactive	–
Brc1ccc(Oc2c(Br)cc(Br)cc2Br)c(Br)c1	inactive	–
NC(=O)c1ccc(N)nc1	inactive	–
CCCCS(=O)(=O)Cl	inactive	–
N#Cc1cccnc1	inactive	–
C=CCN=C=S	inactive	–
C[C@]12CC[C@@H](O)C[C@@H]1CC[C@@H]1[C@@H]2CC[C@]2(C)C(=O)CC[C@@H]12	inactive	–
N#Cc1ccncc1	inactive	–
Cc1cc(C(C)(C)c2ccc(O)c(C)c2)ccc1O	inactive	–
N#Cc1ccccc1Cl	inactive	–
O=S(=O)(F)C(F)(F)C(F)(F)C(F)(F)C(F)(F)F	inactive	–
C=C(C)[C@@H]1CC=C(C=O)CC1	inactive	–
CCOC(=O)Cc1ccccc1	inactive	–
C=CC(F)(C(F)(F)F)C(F)(F)C(F)(F)F (stereo unspecified)	inactive	–
COP(=S)(OC)Oc1cc(Cl)c(I)cc1Cl	inactive	–
CN(C)c1ccc(N=O)cc1	inactive	–
